Test results from PubChem BioAssay.
Where “and” joins values, the source holds several entries; their conditions need not be identical. Equal values may be shown once. Inconclusive results are not listed. Calls of active or inactive are those of the source. Unless noted, the limit is not given here; nearly all actives have AC50 up to about 26 µM.

Columns and labels:
[1] = Wnt pathway potentiators raising nuclear beta-catenin – imaging, WNT3A-conditioned medium, mouse C2C12, NPC library, primary screen (AID 1117326; in the data active = nuclear beta-catenin stimulation mostly above about 4.2%, no sharp cut-off; inactive = mostly below about 10%; also: reference of the scale not given here); details: stronger effect = higher value
[2] = stimulators of insulin release from INS-1E, primary screen, cell-based, 5 mM glucose, NPC library (AID 1117329;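 active = compound raises insulin release from rat beta cells at 5 mM glucose, no numeric limit stated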; also: reference of the scale not given here); details: rat INS-1E insulin secretion, at 10 µM, stronger effect = higher value
[3] = growth inhibition of GSK3B-pretreated HCT116 cells – cell-based, CellTiter-Glo, 0.2 to 20 µM (AID 1117336;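 active = compounds lowering colon cancer cell viability after pretreatment blocking the GSK3B kinase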); details: HCT116 viability after GSK3B inhibitor, at 20 µM, stronger effect = higher value
[4] = inhibition of endothelial tube formation, primary screen, imaging, VEGF stimulated, CD31 staining, tube area, NPC library (AID 1117340;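 active = compound that reduces growth-factor-driven endothelial tube area in a mixed cell culture, no cutoff stated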); details: VEGF-stimulated ADSC/ECFC co-culture, at 10 µM, stronger effect = higher value
[5] = GLP1 release stimulators, primary, NCI-H716, NPC library (AID 1117341;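 active = compound raises GLP1 secretion from the human gut endocrine cells, with no numeric limit stated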; also: reference of the scale not given here); details: NCI-H716 cells, at 10 µM, stronger effect = higher value
[6] = HCT116 colon cancer cell growth inhibition, primary screen, CellTiter-Glo luminescence, NPC library (AID 1117342;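 active = compounds that lower survival of HCT116 colon cancer cells in the luminescence readout, no numeric limit stated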); details: at 20 µM (top of the series)
[7] = reduced SW480 viability measured with CellTiter-Glo, NPC library, primary (AID 1117343;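 active = compounds that lower viability of the colon cancer cells in the luminescence readout, with no numeric limit stated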); details: CellTiter-Glo luminescence; at 20 µM (top of the series) unless noted
[8] = NPC library primary testing for decreased DLD-1 cell viability via CellTiter-Glo (AID 1117346;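 active = compounds that lower survival of DLD-1 colon cancer cells in the luminescence readout, no cutoff given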); details: DLD-1 viability, CellTiter-Glo luminescence; at 20 µM (top of the series)
[9] = viability loss in pontine glioma line – cell-based, SU-DIPG-XIII, MIPE4.0, CellTiter-Glo, qHTS, dose response (AID 1347061; cut-off not given, nearly all actives have AC50 up to about 37 µM;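 also: cells exposed to compound for 48 hours before readout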); details: CellTiter-Glo ATP luminescence
[10] = viability loss in pontine glioma line – cell-based, SU-DIPG-XXV, MIPE5.0, CellTiter-Glo, qHTS, dose response (AID 1347065); details: CellTiter-Glo ATP luminescence;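 also: cells exposed to compound for 48 hours before ATP readout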
[11] = growth inhibition of DIPG cells – cell-based, MIPE4.0 library, CellTiter-Glo luminescence, qHTS (AID 1347066; cut-off not given, nearly all actives have AC50 up to about 30 µM;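 also: cells exposed to compound for 48 hours before readout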); details: SU-DIPG-VI viability, CellTiter-Glo ATP luminescence
[12] = JHH-DIPG-1 glioma cell viability, MIPE5.0 library, CellTiter-Glo luminescence, qHTS (AID 1347067); details: JHH-DIPG-1 glioma viability, CellTiter-Glo ATP luminescence;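 also: cells exposed to compound for 48 hours before readout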
[13] = growth inhibition of DIPG cells – cell-based, MIPE5.0 library, qHTS (AID 1347068; cut-off not given, nearly all actives have IC50 up to about 30 µM;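 as to IC50: cells exposed to compound for 48 hours before viability readout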); details: SU-DIPG-XXV viability
[14] = P. berghei load reduction in hepatocytes – cell-based, HepG2, luciferase luminescence, HepG2 viability, primary screen (AID 624349; in the data active = parasite load remaining mostly below about 12%, no sharp cut-off; inactive = mostly above about 10%;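 also: 100% = mean of DMSO negative control wells on the same plate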); details: P. berghei liver stage in HepG2, luciferase luminescence, concentration not given here; parasite load remaining: stronger effect = lower value; viability: measured here: HepG2 viability without parasites
[15] = viability loss in pontine glioma line – cell-based, JHH-DIPG-1, MIPE4.0, CellTiter-Glo, qHTS, dose response (AID 1347062; cut-off not given, nearly all actives have AC50 up to about 27 µM;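 as to AC50: cells exposed to compound for two days before readout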); details: JHH-DIPG-1 viability, CellTiter-Glo ATP luminescence
[16] = viability loss with induced miR-34 in A549 – imaging, A549 dox-inducible miR-34, nuclei and caspase counts, primary screen (AID 1347080;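 active = compounds whose cell count with miR-34 switched on is under 0.7 times the count with it off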); details: A549 miR-34 inducible, Hoechst nuclei count, 48 h
[17] = MELAS cybrid and Rieske KO viability enhancers – cell-based, MELAS cybrids, Rieske KO mouse fibroblasts, CellTiter-Glo, primary screen (AID 1508586;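 active = mean z-score across replicates of 1.96 or higher in either the MELAS or the Rieske mutant cell line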;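 also: z relative to plate mean and SD of compound and empty wells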); details: low glucose
[18] = galactose survival enhancers in mitochondrial complex I cybrids – cell-based, galactose medium, ATP luminescence, primary screen (AID 1645843;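 active = z-score of at least 1.8 in each of two replicates, scored against plate mean and spread of sample wells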;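 also: positive z means more ATP and so rescue of galactose-driven cybrid death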); details: complex I mutant cybrid cells, 72 h, stronger effect = higher value
[19] = viability loss in pontine glioma line – cell-based, SU-DIPG-IV, MIPE4.0, CellTiter-Glo, qHTS, dose response (AID 1347063; cut-off not given, nearly all actives have AC50 up to about 30 µM;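 also: compound exposure lasted 48 hours before the viability readout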); details: CellTiter-Glo ATP luminescence
[20] = stronger effect = lower value, cell number ratio, induced over uninduced
[21] = measured here: relative caspase fold change +Dox/-Dox
[22] = measured here: total cells with miR-34 induction, stronger effect = lower value
[23] = measured here: total cells without miR-34 induction
[24] = MELAS cybrid survival, CellTiter-Glo 48 h, stronger effect = higher value
[25] = Rieske KO mouse fibroblast survival, CellTiter-Glo 72 h

N#Cc1c(N(CC(=O)O)CC(=O)O)sc(C(=O)O)c1CC(=O)O
-0.9%: nuclear beta-catenin stimulation ([1]; stimulation, at 2 µM)
inactive: nuclear beta-catenin stimulation ([1]; at 10 µM) -1.5% | insulin secretion stimulation [2] 4.8% | viability decrease [3] -2.4% | tube area decrease [4] 0% | GLP1 secretion stimulation [5] -1.7% | inhibition of viability [6] -4% | viability decrease (inhibition) [7] -7.1% | viability decrease (inhibition) [8] -13.8% | outcome [9] | outcome [10] | outcome [11] | outcome [12] | outcome [13]

CCC1=C[C@@H]2CN(C1)Cc1c([nH]c3ccccc13)[C@@](C(=O)OC)(c1cc3c(cc1OC)N(C)[C@H]1[C@@](O)(C(=O)OC)[C@H](OC(C)=O)[C@]4(CC)C=CCN5CC[C@]31[C@@H]54)C2
85%: viability [14]
72.7%: nuclear beta-catenin stimulation ([1]; stimulation, at 2 µM)
1.02: fold change [16, 21]
active: nuclear beta-catenin stimulation ([1]; at 10 µM) 60.8% | viability decrease [3] 103% | tube area decrease [4] 106% | inhibition of viability [6] 94.3% | viability decrease (inhibition) [7] 91.4% | viability decrease (inhibition) [8] 76.7% | AC50 [15] 0.0132 µM | AC50 [10] 0.204 µM | AC50 [12] 0.144 µM | IC50 [13] 1.15 µM
inactive: parasite load remaining [14] 30.5% | insulin secretion stimulation [2] 2.25% | GLP1 secretion stimulation [5] 2.5% | fold change [16, 20] 0.917 | z-score [17, 24] -2.16 | z-score [18] -2.04
1.89: z-score [17, 25]
2030: cell count [16, 23]
1860: cell count [16, 22]

Clc1ccc(C(Cn2ccnc2)OCc2ccc(Sc3ccccc3)cc2)c(Cl)c1 (centres undefined)
active: viability decrease [3] 110% | tube area decrease [4] 110% | inhibition of viability [6] 112% | viability decrease (inhibition) [7] 132% | viability decrease (inhibition) [8] 101% | AC50 [19] 16.6 µM
0%: nuclear beta-catenin stimulation ([1]; stimulation, at 2 µM)
inactive: nuclear beta-catenin stimulation ([1]; at 10 µM) 8.8% | insulin secretion stimulation [2] 6.2% | GLP1 secretion stimulation [5] 16%

COC(c1ccccc1)(c1ccccc1)[C@H](Oc1nc(C)cc(C)n1)C(=O)O
inactive: nuclear beta-catenin stimulation ([1]; at 10 µM) -1.5% | insulin secretion stimulation [2] 4.3% | viability decrease [3] -12.3% | tube area decrease [4] 10.8% | GLP1 secretion stimulation [5] -5.9% | inhibition of viability [6] 6.7% | viability decrease (inhibition) [7] 9.7% | viability decrease (inhibition) [8] -0.4% | outcome [9] | outcome [15] | outcome [19] | outcome [10] | outcome [11] | outcome [12] | outcome [13]
0%: nuclear beta-catenin stimulation ([1]; stimulation, at 2 µM)

NC(=O)c1ncn([C@@H]2O[C@H](CO)[C@@H](O)[C@H]2O)c1N
1.8%: nuclear beta-catenin stimulation ([1]; stimulation, at 2 µM)
inactive: nuclear beta-catenin stimulation ([1]; at 10 µM) 1.3% | insulin secretion stimulation [2] -2.3% | viability decrease [3] -16.2% | tube area decrease [4] -6.4% | GLP1 secretion stimulation [5] 1.9% | inhibition of viability [6] -20.6% | viability decrease (inhibition) [7] -88.2% | viability decrease (inhibition) [8] -22.4% | outcome [9] | outcome [15] | outcome [10] | outcome [11] | outcome [12] | outcome [13]

Clc1cccc(C(c2ccc3nc[nH]c3c2)n2ccnc2)c1 (centres undefined)
-0.6%: nuclear beta-catenin stimulation ([1]; stimulation, at 2 µM)
inactive: nuclear beta-catenin stimulation ([1]; at 10 µM) 0.3% | insulin secretion stimulation [2] 1.6% | viability decrease [3] 11.8% | tube area decrease [4] 19.4% | GLP1 secretion stimulation [5] 0.1% | inhibition of viability [6] 43.2% | viability decrease (inhibition) [7] 44.6% | viability decrease (inhibition) [8] 33.5% | outcome [10] | outcome [12] | outcome [13]

COC(=O)N[C@H](C(=O)N[C@@H](Cc1ccccc1)[C@@H](O)CN(Cc1ccc(-c2ccccn2)cc1)NC(=O)[C@@H](NC(=O)OC)C(C)(C)C)C(C)(C)C
0.8%: nuclear beta-catenin stimulation ([1]; stimulation, at 2 µM)
10500: cell count [16, 23]
8470: cell count [16, 22]
276%: viability [14]
-1.39: z-score [17, 25]
0.911: fold change [16, 21]
active: tube area decrease [4] 82.7%
inactive: parasite load remaining [14] 62.2% | nuclear beta-catenin stimulation ([1]; at 10 µM) 2.9% | insulin secretion stimulation [2] 2.15% | viability decrease [3] -7% | GLP1 secretion stimulation [5] -0.7% | inhibition of viability [6] 5.8% | viability decrease (inhibition) [7] -2% | viability decrease (inhibition) [8] -6.7% | outcome [9] | outcome [15] | outcome [11] | fold change [16, 20] 0.809 | z-score [17, 24] -0.0891 | z-score [18] 0.325

CCCS(=O)c1ccc2nc(NC(=O)OC)[nH]c2c1 (centres undefined)
6780 and 6570: cell count [16, 22]
active: viability decrease [3] 71.2% | inhibition of viability [6] 65.2% | viability decrease (inhibition) [7] 87.9% | AC50 [19] 14.8 µM | AC50 [10] 23.5 µM
83%: viability [14]
0.991 and 1.16: fold change [16, 21]
inactive: parasite load remaining [14] 34.6% | nuclear beta-catenin stimulation ([1]; at 10 µM) 4.7% | insulin secretion stimulation [2] 0.2% | tube area decrease [4] 20.1% | GLP1 secretion stimulation [5] 0.6% | viability decrease (inhibition) [8] 29.6% | outcome [12] | outcome [13] | fold change [16, 20] 0.922 and 0.972 | z-score [17, 24] -0.274 and -0.499 | z-score [18] 0.54
7350 and 6760: cell count [16, 23]
0.419 and -0.334: z-score [17, 25]
-1.8%: nuclear beta-catenin stimulation ([1]; stimulation, at 2 µM)

O=C(O)[C@H](O)c1ccccc1
5430: cell count [16, 22]
0.478: fold change [16, 21]
3.1%: nuclear beta-catenin stimulation ([1]; stimulation, at 2 µM)
5570: cell count [16, 23]
inactive: nuclear beta-catenin stimulation ([1]; at 10 µM) 3.7% | insulin secretion stimulation [2] -0.6% | viability decrease [3] -6.9% | tube area decrease [4] -9.1% | GLP1 secretion stimulation [5] 1.8% | inhibition of viability [6] -5.47% | viability decrease (inhibition) [7] -30.4% | viability decrease (inhibition) [8] -21.9% | fold change [16, 20] 0.975

C=CCc1cc(OC)c(O)c(C(=O)NCCO)c1
2.4%: nuclear beta-catenin stimulation ([1]; stimulation, at 2 µM)
inactive: nuclear beta-catenin stimulation ([1]; at 10 µM) 1.7% | insulin secretion stimulation [2] -0.7% | viability decrease [3] -4.9% | tube area decrease [4] 4.3% | GLP1 secretion stimulation [5] 0.4% | inhibition of viability [6] -7.7% | viability decrease (inhibition) [7] 33.7% | viability decrease (inhibition) [8] 1.9% | outcome [9] | outcome [15] | outcome [19] | outcome [11] | fold change [16, 20] 0.947 | z-score [17, 24] -0.166
0.662: fold change [16, 21]
8720: cell count [16, 22]
9220: cell count [16, 23]
0.363: z-score [17, 25]
